{"source": "PubChem BioAssay AID602323", "about": "(The Scripps Research Institute Molecular Screening Center, 2012)", "test_system": "80kDa SH", "experiment": "serine hydrolase inhibition in mouse brain membranes, late-stage follow-up, selectivity assay for DAGLb inhibitor project, biochemical, gel-based competitive ABPP, fluorescence, set 2 (AID 602323)", "settings": "mouse brain membrane, at 1 µM, active compounds read high", "note": "Calls of active or inactive are those of the source. How the calls were made is not given here.", "data": [{"smiles": "O=C(N1CCCCC1Cc1ccccc1)n1cc(-c2ccc(-c3ccccc3)cc2)nn1", "note": "(stereo unspecified)", "values": [{"measurement": "inhibition", "value": "10% (inactive)"}]}]}
